# About 14,000 (4.5%) of roughly 310,000 compounds showed an effect of 50% or more. The effect is printed as a negative number. The sample holds strong results, similar compounds and a random draw of the others, so the mix is not that of the screen.
# Target: human ether-à-go-go-related gene (hERG) potassium channel (human, UniProt Q12809)
# Experiment: primary screen, population patch clamp on CHO cells stably expressing hERG; higher = less effect of the substance
# 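Note: peak tail current of the secondary pulse compared with the same well before compound.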
# human ether-à-go-go-related gene (hERG) potassium channel, sequence (Q12809 whole entry, looked up): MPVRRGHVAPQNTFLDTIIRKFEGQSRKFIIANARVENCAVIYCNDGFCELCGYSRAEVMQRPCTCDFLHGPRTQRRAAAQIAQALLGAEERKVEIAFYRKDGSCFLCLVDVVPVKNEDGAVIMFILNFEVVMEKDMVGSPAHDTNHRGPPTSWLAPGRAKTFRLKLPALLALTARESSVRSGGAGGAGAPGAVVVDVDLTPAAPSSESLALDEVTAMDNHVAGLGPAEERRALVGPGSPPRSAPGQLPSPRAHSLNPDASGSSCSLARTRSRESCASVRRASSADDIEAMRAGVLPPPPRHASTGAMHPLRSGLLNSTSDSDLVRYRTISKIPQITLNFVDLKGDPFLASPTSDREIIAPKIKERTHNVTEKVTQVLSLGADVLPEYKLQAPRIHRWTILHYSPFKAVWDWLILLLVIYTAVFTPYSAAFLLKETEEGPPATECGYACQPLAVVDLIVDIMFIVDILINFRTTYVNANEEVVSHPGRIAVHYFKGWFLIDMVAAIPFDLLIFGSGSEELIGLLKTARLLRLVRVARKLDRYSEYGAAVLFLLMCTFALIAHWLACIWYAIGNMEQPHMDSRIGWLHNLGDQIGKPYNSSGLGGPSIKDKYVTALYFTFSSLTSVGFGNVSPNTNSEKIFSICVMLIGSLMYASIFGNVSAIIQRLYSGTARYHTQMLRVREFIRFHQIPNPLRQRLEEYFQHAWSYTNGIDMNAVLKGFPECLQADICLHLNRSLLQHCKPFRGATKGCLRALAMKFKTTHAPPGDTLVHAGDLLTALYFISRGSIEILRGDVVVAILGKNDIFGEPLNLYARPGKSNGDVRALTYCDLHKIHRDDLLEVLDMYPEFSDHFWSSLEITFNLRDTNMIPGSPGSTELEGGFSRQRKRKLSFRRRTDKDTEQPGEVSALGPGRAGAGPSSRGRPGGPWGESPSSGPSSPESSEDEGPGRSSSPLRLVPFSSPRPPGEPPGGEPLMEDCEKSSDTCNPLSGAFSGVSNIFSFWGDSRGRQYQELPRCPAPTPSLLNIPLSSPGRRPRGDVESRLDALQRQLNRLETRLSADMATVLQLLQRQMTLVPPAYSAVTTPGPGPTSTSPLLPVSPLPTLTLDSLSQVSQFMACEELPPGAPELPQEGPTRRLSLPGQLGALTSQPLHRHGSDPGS
row,Structure (SMILES),"hERG current change (%, negative = inhibition) at 10uM"
1,CCN(CC)CC(O)CN1c2ccccc2Sc2ccccc21 (stereo not drawn),-25%
2,COCCNC(=O)C1CCC(CNS(=O)(=O)c2c(C)cc(C)cc2C)CC1 (stereo not drawn),7.72%
3,Brc1ccc(-n2cccc2/C=N/n2cnnc2)cc1,-25.1%
4,CCC(C(=O)Nc1ccc(C)cc1)c1ccccc1 (stereo not drawn),19.1%
5,Cc1ccc(C(=O)N2CCN(c3ccc([N+](=O)[O-])cc3-n3cccc3)CC2)cc1,-56.4%
6,COc1cccc(NC(=O)CSc2nnc(-c3ccoc3C)n2CC2CCCO2)c1 (stereo not drawn),-1.09%
7,CC(=O)C1=C(O)C(=O)OC1c1ccc(Cl)cc1 (stereo not drawn),7.92%
8,CCN(Cc1ccccc1)C(=O)c1ccccc1C,1.76%
9,COc1ccc(NC(=O)COc2cccc(-n3cnnn3)c2)cc1,-54.3%
10,COCCNC(=O)CN(C(=O)CCC(=O)Nc1ccccn1)c1ccc(F)c(Cl)c1,4.59%
11,CCOC(=O)c1ccc2ncc(C(=O)OCC)c(NCc3ccco3)c2c1,-24.7%
12,CC(NCC(O)COc1ccccc1)C1COc2ccccc2O1 (stereo not drawn),-46.7%
13,COc1ccc(/C=N\NC(=O)c2cc(O)c(O)c(O)c2)cc1COc1ccc(C(=O)OCC(C)C)cc1,21%
14,COc1ccc(C(CCNCc2ccc(OC(C)C)cc2)C(C)C)cc1 (stereo not drawn),-39%
15,COc1ccc2cc(C(c3nnnn3C3CCCC3)N3CCOCC3)c3nnnn3c2c1 (stereo not drawn),-51.7%
16,COCCNc1ccnc2c(Cl)cccc12,-81.9%
17,C/C(=N\Nc1nnc2c3ccccc3n(C)c2n1)c1ccc(C)o1,-52.4%
18,COc1ccc(C(=O)N(C)Cc2ccccn2)cc1OC1CCN(C(C)C)CC1,9.45%
19,CSc1ccc(CN(C)C(C)C(=O)NCc2ccccc2)cc1 (stereo not drawn),-32.8%
20,COc1ccc(OC)c(-n2nnnc2SCC(=O)NCCc2ccccc2)c1,-20.3%
21,CC(C)CCN1C(=O)c2ccc(C(=O)NCC3CCCO3)cc2C1=O (stereo not drawn),-8.48%
22,O=C(CN1CCSCC1)N/N=C/c1ccc(F)cc1F,-6.43%

row,Structure (SMILES),"hERG current change (%, negative = inhibition) at 10uM"
1,CC1CCN(CCCn2c(=S)[nH]c3ccccc3c2=O)CC1,-56.9%
2,COc1ccc(Cn2c(O)c(C=Nc3ccc(C)cc3)c3ccccc3c2=O)cc1,2.35%
3,S=c1[nH]nc(COc2ccc(Cl)cc2)n1C1CCCCC1,14.3%
4,Cc1nc(-c2nc(-c3c(C(=O)NNC(=O)c4ccc(Cl)cc4)noc3C)cs2)cs1,-35.1%
5,CCc1ccccc1NC(=O)C1CCCN1S(=O)(=O)c1ccc(-c2ccc(=O)[nH]n2)s1 (stereo not drawn),-54.7%
6,O=C(NCc1ccco1)C1CCCN(S(=O)(=O)c2cccc3cccnc23)C1 (stereo not drawn),0.148%
7,Cn1nc(C(C)(C)C)cc1C(=O)NNC(=O)c1ccccc1Cl,14.1%
8,COc1cc(/C=N/NC(=O)NC23CC4CC(CC(C4)C2)C3)ccc1O,-34.3%
9,Cc1ccc(NC(=S)N/N=C2\CC(C)(C)Oc3ccc(O)cc32)cc1,12%
10,CCN1CCN(S(=O)(=O)c2ccc(Cl)c(C(=O)N(C)Cc3ccccc3)c2)CC1,-28.8%
11,CC(C)NC(=O)CN(Cc1ccc2c(c1)OCO2)C(=O)CCC(=O)Nc1ccccn1,1.7%
12,O=C1CC(c2ccco2)CC(O)=C1C=NCCN1CCN(C(=O)Nc2ccc(Cl)cc2)CC1 (stereo not drawn),-66.4%
13,O=C(c1cccs1)N1CCN(c2nc3ccccc3s2)CC1,0.757%
14,CCCCCCCCNC(=O)c1cccnc1SCC(=O)Nc1ccc(OC)cc1OC,5.99%
15,O=C(Nc1cccc(-n2cnnn2)c1)c1cccnc1,4.53%
16,COc1ccc2oc(=O)c(C(=O)Nc3ccccc3O)cc2c1,8.79%
17,CCOCC(=O)N1CCN(c2cccc(Cl)c2)CC1,8.4%
18,c1ccc(-c2cc(-c3ccccc3)[nH]n2)cc1,12.3%
19,C=CCOC(=O)/C(=C\c1ccccc1)NC(=O)c1ccco1,1.97%
20,CN(Cc1cn(C)nc1-c1ccccc1F)CC1CCN(Cc2ccccc2)CC1,-15.6%
21,O=S(=O)(c1ccc(OCC(O)CN2CCN(c3ccccc3O)CC2)cc1)N1CCOCC1 (stereo not drawn),-6.91%
22,CC(C)CN1CCN(Cc2ccc3ncccc3c2)CC1CCO (stereo not drawn),-13.2%

row,Structure (SMILES),"hERG current change (%, negative = inhibition) at 10uM"
1,Nc1ccccc1C(=O)NC1CCCCNC1=O (stereo not drawn),26.2%
2,COc1ccc(NC(=O)CNC(=O)Cc2cccc3ccccc23)c(OC)c1,2.01%
3,Brc1ccccc1OCCCCN1CCCCC1,-39.1%
4,Cc1ccc(S(=O)(=O)NCc2c(-c3ccccc3)c3cc(Cl)ccc3[nH]c2=O)cc1,7.18%
5,Cc1ccc(S(=O)(=O)N/N=C/c2ccc(OS(=O)(=O)c3ccc(C)c([N+](=O)[O-])c3)cc2)cc1,7.76%
6,COC(=O)c1cc(C(=O)N2CCN(c3ncccn3)CC2)cc([N+](=O)[O-])c1,-5.19%
7,COC(=O)Cn1c(CN2CCOCC2)nc2c1c(=O)[nH]c(=O)n2C,3.43%
8,COc1cc(N/C(N)=N/c2nc(C)cc(C)n2)cc(OC)c1,-49.8%
9,O=C(CSc1nnc2c(Cl)cc(Cl)cn12)N1CCOCC1,-6.52%
10,Cc1ccc(S(=O)(=O)NCCC(=O)N2CCN(S(=O)(=O)c3ccccc3)CC2)cc1C,-16.6%
11,O=C(CCn1nc(-c2ccccc2)ccc1=O)NCCCN1CCCCCC1,-73%
12,CCn1c(Cc2ccccc2)nnc1SCc1ccc([N+](=O)[O-])cc1,-57.1%
13,CCOC(=O)C1(CCCc2ccccc2)CCN(Cc2nccn2CC)CC1,-74%
14,CCOc1ccc(CN2CCN(Cc3ccon3)CC2CCO)cc1 (stereo not drawn),-62.8%
15,COc1ccc(-c2nn(C)c(=O)c3ccccc23)cc1NC(=O)Cn1nc(-c2ccccc2)c2ccccc2c1=O,5.06%
16,N#Cc1c(N)nc2c(c1-c1ccccc1)CCCC2,-1.63%
17,O=C(O)CC/C(=N/NC(=O)c1cccs1)c1ccccc1,6.16%
18,CCOC(=O)c1cc2sc(C)cc2n1CC(=O)N1CCOCC1,7.06%
19,Cc1cc(C)c2c3c(oc2n1)C(=O)N(c1cccc(Cl)c1)CC(=O)N3,1.82%
20,OCCOc1ccc(CN2CCCC(N3CCN(c4ccc(F)cc4)CC3)C2)cc1 (stereo not drawn),-69.8%
21,COc1ccc(CCn2c(=N)c(C(=O)NCC3CCCO3)cc3c(=O)n4cccc(C)c4nc32)cc1OC (stereo not drawn),-80.9%
22,O=C(COc1ccccc1)N1CCN(c2nnc(-c3ccccc3)c3ccccc23)CC1,-65.3%

row,Structure (SMILES),"hERG current change (%, negative = inhibition) at 10uM"
1,CCCCCCCNC(=O)C1(CC2CC(c3ccc(Cl)cc3)=NO2)CCN(C(=O)CCCCCBr)CC1 (stereo not drawn),-79%
2,CCC(=O)c1ccc(OCC(=O)Nc2cc(S(=O)(=O)N3CCCCC3)ccc2OC)cc1,-19.8%
3,O=C(c1ccc(NS(=O)(=O)c2cccs2)cc1)N1CCOCC1,14.4%
4,CC(NC(=O)[C@H](NC(=O)[C@@H]1Cc2ccccc2CN1)c1ccccc1)c1ccccc1 (stereo partly drawn),-32.9%
5,NS(=O)(=O)c1cccc(NC(=O)CSc2nnc(C3CC3)n2C2CC2)c1,8.95%
6,CCOc1ccc(N(CC(=O)Nc2c(C)n(C)n(-c3ccccc3)c2=O)S(=O)(=O)c2ccccc2)cc1,-55.2%
7,Cc1cc(C)n(C(=O)C2CCCN2S(=O)(=O)c2ccc(Cl)cc2)n1 (stereo not drawn),-7.48%
8,COc1ccc(C(=O)/C=C/Nc2cc(C)on2)cc1,3.9%
9,O=C(CN1C(=O)NC(c2ccccc2)(c2ccccc2)C1=O)NC1CCS(=O)(=O)C1 (stereo not drawn),5.23%
10,N#CCO/N=C(\c1ccccc1)c1ccncc1,18.1%
11,O=C(NCc1ccccc1)/C(=C/c1ccccc1)NC(=O)c1ccco1,-24.6%
12,CCCNC(=O)C/C(C)=N/NC(=O)COc1ccc(C)cc1Br,-20.9%
13,Cc1cc(Nc2cccc(Br)c2)c2ccccc2n1,-86.2%
14,Cc1ccc(C(=O)c2cc(C)sc2NC(=O)CN2CCN(C(=O)c3ccco3)CC2)cc1,-11.7%
15,Cl.N=c1sccn1CC(=O)Nc1cccc2ccccc12,2.9%
16,CCN(CC(=O)NC(=O)Nc1ccccc1F)Cc1ccccc1,12.4%
17,O=C(c1ccccc1[N+](=O)[O-])N1CCC2(CC1)OCCO2,3.53%
18,COc1ccc(CN(C(=O)c2ccco2)C2CCS(=O)(=O)C2)cc1 (stereo not drawn),-1.27%
19,CN1CCN(CCC(=O)N/N=C/c2cc3c(cc2[N+](=O)[O-])OCO3)CC1,9.64%
20,O=C1CN(C(=O)CSc2ccc(-c3ccc(F)cc3)nn2)c2ccccc2N1,-42.5%
21,COc1ccc2cc(C(c3nnnn3C3CCCC3)N3CCCCCC3)c3nnnn3c2c1 (stereo not drawn),15.9%
